In all, about 310,000 compounds went through this assay and about 2,600 (0.84%) were called active. The full list was thinned out, with actives kept by preference. Unmarked numbers belong to inactive results.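 Rule for the calls: active = fluorescence ratio B-score at or below minus 3 SD of library scores, with starting-brightness B-score within 2 SD (cut at about -4.2 in these data); inactive = the rest.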

Inward rectifier potassium channel 2 (Mus musculus), sequence (P35561 whole entry, looked up): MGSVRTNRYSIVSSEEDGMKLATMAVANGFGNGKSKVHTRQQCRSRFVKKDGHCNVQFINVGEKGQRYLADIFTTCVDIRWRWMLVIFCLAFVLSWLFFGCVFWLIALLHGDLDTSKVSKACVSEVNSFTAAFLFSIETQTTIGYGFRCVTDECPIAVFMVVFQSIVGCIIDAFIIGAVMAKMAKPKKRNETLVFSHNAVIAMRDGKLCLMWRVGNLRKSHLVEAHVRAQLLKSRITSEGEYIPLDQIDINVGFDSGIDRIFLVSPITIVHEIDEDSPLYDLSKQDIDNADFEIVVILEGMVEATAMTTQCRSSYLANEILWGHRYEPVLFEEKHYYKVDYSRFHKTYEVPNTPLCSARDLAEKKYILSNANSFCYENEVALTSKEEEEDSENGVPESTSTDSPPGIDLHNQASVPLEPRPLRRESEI

The experiment concerns the target Inward rectifier potassium channel 2 (Mus musculus) (UniProt P35561). The experiment can be described thus: blocks the mouse Kir2.1 inward-rectifier potassium channel (AID 1672).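 Note: channel flux triggered by added potassium and thallium sulfate stimulus; B-score of peak minus minimum fluorescence over baseline after thallium stimulus; more negative B-score means stronger Kir2.1 block with less thallium influx.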 Conditions: HEK293-Kir2.1, FluxOR thallium flux fluorescence; at 10 µM; active compounds read low.
Consider `Cc1cccc(NC(=O)c2ccc(S(=O)(=O)N(C)CC3CCCO3)cc2)c1C` (stereo not given), for which the B-score is 1.86.
As to `Cc1noc(C)c1CSCC(=O)Nc1ccc(Br)cc1Cl`, the B-score is 0.74.
In the case of `CN(N)c1nc(N2CCCC2)nc(N2CCCC2)n1` it was 0.28; in that of `CCOc1ccccc1-c1nc(CN2CCC(C(=O)N3CCOCC3)CC2)c(C)o1`, 0.57; in that of `CN(C)CCOc1ccc(Cl)cc1C(C)(C)C`, -4.91 (active).
Then `CN(C)C(CNC(=O)c1cccc(S(=O)(=O)Nc2ccc(Br)cc2)c1)c1ccco1` (stereo not given), with 0.84; and `CN1CCN(C2Cc3ccc(Cl)cc3Sc3ccc(F)cc32)CC1` (stereo not given), with -1.17; and `CCOC(=O)CN(C)Cc1c[nH]c2ccccc12`, with 0.81.
On to `Cc1ccc(-c2cc(=O)[nH]c(NCc3ccccc3)n2)cc1`, for which the B-score was -1.96.
Then `CC(Nc1nc(N2CCOCC2)nc2ccccc12)c1ccccc1` (stereo not given), with -0.41; and `CCCCOc1ccc(CSC(=N)N)cc1[N+](=O)[O-]`, with -5.22 (active).
Regarding `N=c1c2c(-c3ccccc3)c(-c3ccccc3)oc2ncn1Cc1ccco1`, the B-score was 1.16.
Then `CCCCOC(=O)Cn1c(=N)n(CCN(CC)CC)c2ccccc21`, with 1.01; and `COc1ccc(/C=C/CN2CCCC(C(=O)c3cc(F)ccc3F)C2)cc1` (stereo not given), with -4.21 (active).
As for `c1ccc2cc(OCCN3CCCC3)ccc2c1`, the B-score is 1.22.
In the case of `CCc1noc(C)c1C(=O)Oc1ccc(N(C)S(=O)(=O)c2ccc(C)c(C)c2)cc1` it was -0.66; in that of `O=C(Nc1ccccc1Cl)Nn1cnnc1`, 1.92.
On to `CCN(CC)CCn1c2c(c(SCC(=O)Nc3nc4ccccc4s3)nc1=O)CCCC2`, for which the B-score was 0.03.
On to `CCOc1ccc(/C=C/C(=O)N(CC)CC(=O)NCc2cccs2)cc1OC`, for which the B-score is 0.23.
Turning to `COc1ccc(NC(=S)NCCN2CCC(C)CC2)cc1`, the B-score was -1.95.
In the case of `CCCCn1c(N)c(N(Cc2ccccc2OC)C(=O)COc2cc(C)ccc2Cl)c(=O)[nH]c1=O` it was 0.8; in that of `OC(CNCCc1ccc(Cl)cc1Cl)COc1ccccc1` (stereo not given), -5.54 (active); in that of `CC1CC(=O)Nc2ccccc2N1S(=O)(=O)c1cccs1` (stereo not given), -0.1.
Turning to `COc1ccc(N2CCN(C(=O)COC(=O)c3cccc(S(=O)(=O)Nc4ccccc4OC)c3)CC2)cc1`, the B-score was 0.61.
In the case of `CCCCCOc1ccc(CSC2=NCCN2)cc1[N+](=O)[O-]` it was -0.86.

The values above are taken from PubChem BioAssay AID1672 (Johns Hopkins Ion Channel Center, 2009).
